BAZ2B block: BAZ2B (human) inhibition; Q9UIF8; AlphaScreen BAZ2B-H3K14Ac peptide displacement; Potency, µM (top dose mostly 114 µM), actives largely listed as inhibitors; 4.4% of 360,000 active; AID 504333; also: nearly all actives have a fitted effect of over 60% in size
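AlphaScreen luminescence quantifies BAZ2B engagement of H3K14Ac peptide; the protein and biotinylated peptide are both at 50 nM final, buffer PBS pH 7.4 with 0.01% Tween-20, all steps at room temperature.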
Sfp PPTase inh: inhibitors of Bacillus subtilis Sfp phosphopantetheinyl transferase | Q9F4F7 | 3.5% of 310,000 active | Potency, µM, most hits filed as inhibitors | Biochemical Sfp PPTase activity, qHTS;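 also: the enzyme is Sfp with the accession as filed and its product quenches rhodamine fluorescence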
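Reaction rates are the 30-min fluorescence difference (ex 525, em 598 nm) in wells containing 15 nM Sfp, 5 uM rhodamine-CoA and 12.5 uM BHQ-2-YbbR at pH 7.6 with 10 mM MgCl2.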
G9a inh: G9a (human) methyltransferase inhibition; G9a H3K9 monomethylation, AlphaScreen, 2 h; 8.8% of 350,000 active; Potency, µM (series often up to 102 µM), hits mostly inhibitors; AID 504332; also: nearly all actives have a fitted effect of over 75% in size
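G9a (20 nM) was preincubated 15 min with compound, then reacted 2 h at room temperature with 500 nM biotin-H3K9 peptide and 20 µM SAM. Monomethyl-H3K9 detected by AlphaScreen using anti-H3K9me1 antibody.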
JMJD2A Tudor inh: inhibitors of human JMJD2A Tudor domain; O75164; AlphaScreen JMJD2A-Tudor / H3K4me3 peptide binding; Potency, µM (titrated, usually from 114 µM), hits mostly inhibitors; 4.4% of 390,000 active; also: nearly all actives have a fitted effect of over 50% in size
HP1b chromo inh: blocks HP1-beta chromodomain binding to methylated histone tails; P83916; 0.56% of 390,000 active; AlphaScreen HP1-beta / biotin-H3K9me3 peptide binding; Potency, µM (top dose mostly 114 µM), usual class: inhibitors; also: nearly all actives have a fitted effect of over 70% in size
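HP1-beta protein (50 nM final) preincubated 30 min at room temperature with biotinylated H3(1-18)K9me3 peptide (50 nM) in PBS pH 7.4, 0.01% Tween-20, then compound added for 30 min. AlphaScreen streptavidin donor/nickel chelate acceptor beads (10 ug/mL final), 30 min dark, luminescence read.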
Hits are given with their value; - = inactive; ? = inconclusive; . = no result given; ! = not active in a repeat; [ ] = another dose, or the depositor's remark. Only some compounds are listed: those with a hit (about 12% of all), similar ones and a draw of the others. Calls follow the shape of the dose curve; as a rule, active = well fitted curve in the direction sought with a large enough effect; inconclusive = small, poorly fitted or top-dose-only effect, or another doubt; inactive = no such curve, though single readings can be large; an effect the other way counts as inactive or inconclusive.

SMILES | BAZ2B block | Sfp PPTase inh | G9a inh | JMJD2A Tudor inh | HP1b chromo inh
CCCn1c(SCc2nc(-c3ccc(OC)cc3OC)no2)nnc1-c1ccc(Cl)cc1 | ? | . | - | - | -
COc1ccccc1C(=O)NC(=S)Nc1ccc(Cc2ccncc2)cc1 | ? | ? | 31.6µM | - | -
CCOc1ccc(CCNC(=O)c2ccc3c(c2)c(C)c(C)n3Cc2ccccc2)cc1OCC | ? | . | - | ? | -
CCn1cc(C(=O)O)c(=O)c2cnc(N3CCN(C(=S)Nc4ccc(F)cc4)CC3)nc21 | - | - | - | - | -
Cc1ccc2[nH]c(CSc3nnc(NC(=O)COc4ccccc4F)s3)cc(=O)c2c1 | - | . | - | - | -
COc1cccc2c1cc1c(=O)n(CC(=O)O)nc(C)n12 | - | . | - | - | -
Cc1cc(=O)n2[nH]c(=O)c(N=Nc3ccccc3)c2[nH]1 | ? | - | -[12.7 µM] | ? | -
COC(=O)c1scc(-c2ccc(C)cc2)c1S(=O)(=O)N1CCN(c2ccc(F)cc2)CC1 | - | . | ? | - | ?
COc1ccccc1CN1CCN(S(=O)(=O)c2ccc(C)cc2)CC1 | . | . | . | 20µM | ?
COc1cc(OC)c2ccc(=O)oc2c1C(CC(=O)N1CCOCC1)c1ccc(N(C)C)cc1 (stereo unspecified) | - | - | ? | - | -
Cc1oc2c(cc(NS(=O)(=O)c3ccc(F)cc3)c3ccccc32)c1C(=O)OCc1ccccc1 | - | . | ? | - | -
CCc1noc(C)c1C(=O)N(CC)c1nc2c(C)cccc2s1 | - | . | -[0.501 µM] | - | -
COc1cc2c(cc1OC)C(c1ccc(F)cc1)N(c1ccc(F)cc1)C(=O)C2 (stereo unspecified) | - | . | - | - | -
CC(C)CNC(=O)C1Nc2ccc(OC(F)(F)F)cc2C2C=CCC12 (stereo unspecified) | . | . | . | ? | -
CC(C)[C@H]1C=C(C(=O)O)O[C@@H](OCc2ccc(CO)cc2)C1 | ? | - | ? | 89µM | -
CCCOc1ccc(C(=O)Nc2cccc(-c3nc4ccccc4[nH]3)c2)cc1 | - | . | - | - | -
CC(C)[C@@H](CC(=O)N[C@@H]1CCNC[C@H]1C(=O)N[C@H](CC(=O)N[C@@H](CCC(=O)O)CC(=O)O)Cc1c[nH]c2ccccc12)NC(=O)C[C@H](CO)NC(=O)[C@@H]1CCCC[C@H]1N | . | - | . | . | .
O=C(CCc1ccc(S(=O)(=O)NC2CCCCC2)cc1)NCc1ccccn1 | - | 39.8µM | ? | - | -
O=C(/C=C/c1ccc(OC(F)F)cc1)Nc1cccc(S(=O)(=O)NC2=NCCCCC2)c1 | - | - | - | - | -
CC(C)CCn1c(SCCc2ccccc2)nc2c1c(=O)[nH]c(=O)n2C | - | - | ? | - | -
Cc1ccc(C(=O)NCC(=O)OC(C)C(=O)Nc2ccc(N(C)C)cc2)s1 (stereo unspecified) | - | - | 40µM | - | -
N/C(=N\OC(=O)c1ccccc1Cl)c1ccccn1 | - | - | 71µM | - | -
CCCCCCCCCCCCCCCCn1cc[n+](CC(C)=O)c1 | - | 35µM | - | - | -
COc1cc(C2/C(=C(/O)c3ccc(F)cc3)C(=O)C(=O)N2CCCC(=O)O)ccc1O (stereo unspecified) | 56µM | - | . | ? | -
COc1cccc(C(=O)N2CCCC(Nc3ccc(C)c(C)c3)C2)c1 (stereo unspecified) | ? | - | 22µM | ? | -
SMILES | BAZ2B block | Sfp PPTase inh | G9a inh | JMJD2A Tudor inh | HP1b chromo inh
Cc1nnc(N2C(=O)C(O)=C(C(=O)c3ccco3)C2c2cccc3ccccc23)s1 (stereo unspecified) | - | ? | 50µM | - | -
O=C(CCCCCN1C(=O)CCC1=O)Nc1ncn[nH]1 | 50.1µM | - | -[12.7 µM] | 50.1µM | -
CCOC(=O)C1Nc2ccc(Br)cc2C2C=CCC12 (stereo unspecified) | 44.7µM | 28.2µM | 3.55µM | 39.8µM | ?
O=C(Cn1ncn2c(cc3sccc32)c1=O)NCCc1ccccc1 | - | . | - | - | -
COc1cc2c(cc1OC)C(c1cc(OC)c(OC)cc1[N+](=O)[O-])N(C(C)=O)CC2 (stereo unspecified) | - | - | 71µM | - | -
O=C(N/N=C/c1ccc(-n2ccnc2)cc1)c1cccs1 | - | - | - | - | -
Cc1ccc2c(c1)nnn2C1CCN(CC(=O)N(c2ccccc2)c2ccccc2)CC1 | - | - | - | - | -
Cn1c(=O)c(=O)n(C)c2cc(N3CCOCC3)c(NS(=O)(=O)c3ccc([N+](=O)[O-])cc3)cc21 | 79.4µM | 50.1µM | ? | ? | -
O=C(Nc1ccccc1C(=O)O)c1cccc(N2C(=O)c3ccccc3C2=O)c1 | - | - | - | - | -
CCOC(=O)c1cc(OC(=O)c2ccc(C)cc2)n(-c2ccccc2)n1 | - | . | - | - | -
O=C(CSc1nc2sc3c(c2c(=O)[nH]1)CCCC3)Nc1ccccc1F | - | . | ? | - | -
Cc1ccc(C)c(S(=O)(=O)N2CCN(C(=O)c3ccc(N4CCCC4)c([N+](=O)[O-])c3)CC2)c1 | ? | - | 32µM | ? | -
Cc1cc(N2CCCC2)nc(-c2ccccc2O)n1 | - | - | - | - | -
Cc1c(C)c2c(c(C)c1O)CCC(C)(COc1ccc(Cc3sc(=O)[nH]c3O)cc1)O2 (stereo unspecified) | . | - | ? | . | .
Cc1oc(/C=N/NS(=O)(=O)c2ccccc2)cc1Br | - | - | 16µM | - | -
CCOC(=O)c1[nH]c(C)c(/C(O)=C2\C(=O)C(=O)N(CCCN(C)C)C2c2ccncc2)c1C (stereo unspecified) | - | - | - | . | .
CCCn1c(-c2ccc(F)cc2)nc2c(NCCCN(CCO)CCO)nc(C)nc21 | . | - | . | . | .
COC(=O)c1ccc(-n2c(CCC(=O)O)ccc2-c2ccc(C)cc2)cc1 | 44.7µM | - | 14.1µM! | ? | -
Fc1ccc(OCCOCCN2CCCC2)cc1 | . | . | . | 6.3µM | ?
Cc1cc(NCCC(C)C)n2nc(C)c(-c3ccccc3)c2n1 | - | 56.2µM | - | - | -
NC(=O)c1c(NC(=O)c2ccccc2)sc2c1CCN(Cc1ccccc1)C2 | - | - | - | - | -
COCCCN1CCc2nc(SCC(=O)Nc3ccc(C)c(Cl)c3)[nH]c(=O)c2C1 | - | . | - | - | -
COc1ccc(OC)c(-n2c(-c3cccc(S(=O)(=O)N(C)C)c3)n[nH]c2=S)c1 | . | - | 2.5µM | ? | -
O=C(CSc1nc(-c2ccccc2)nc2c1Cc1ccccc1O2)Nc1ccc(C(=O)O)cc1 | 13µM | 79µM | - | 10µM | 32µM
CSCCC(NS(=O)(=O)c1ccc(C)cc1)C(=O)N1CCN(S(=O)(=O)c2ccc(F)cc2)CC1 (stereo unspecified) | - | . | - | - | -
CSc1ccc(CCNC(=O)CCc2c(C)nc3c(c(C)nn3-c3ccc(C)c(C)c3)c2C)cc1 | - | . | - | - | -
O=Cc1ccc([B-](F)(F)F)s1 | . | . | . | - | -
O=C1C2CCCN2C(=O)N1CCCN1CCN(c2cccc(Cl)c2)CC1 (stereo unspecified) | - | - | - | - | -

Bioassay records deposited in PubChem by National Center for Advancing Translational Sciences (NCATS).
